Experimental data reported in paper PMC9838217, “Structure of SALL4 zinc finger domain reveals link between AT-rich DNA binding and Okihiro syndrome”.
Residue numbers refer to the chain shown, from its start.

Legend:
Experiment in all cases: HT-SELEX; high values mean tight binding
Conditions in all cases: protein: recombinant; vector His6-GST; dsDNA, one strand shown
SALL4 ZFC4 WT (HT-SELEX) = target: T1, SALL4 ZFC4 WT (HT-SELEX) (Mus musculus, UniProt Q8BX22 870-940)
T1 sequence: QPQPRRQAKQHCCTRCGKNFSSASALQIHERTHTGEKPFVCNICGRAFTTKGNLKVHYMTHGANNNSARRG
In short: (§1)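 Purified recombinant mouse SALL4 zinc finger cluster 4 (residues 870–940, 1 µg) was incubated with library DNA (1.5 µg first cycle, 200 ng later) in 100 µl buffer (10 mM Tris–HCl pH 7.5, 50 mM NaCl, poly(dI-dC), DTT) for 10 min at room temperature. Ni2+ bead-captured complexes were washed, PCR-amplified and reselected for up to 6 cycles, in triplicate, then MiSeq-sequenced and scanned for 6-mers. Binding signal is each canonical k-mer's read fraction as fold change versus the initial random library.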

[1] = target: T2, SALL4 ZFC4 R900W (HT-SELEX) (Mus musculus, UniProt Q8BX22 870-940, R900W)
T2 sequence: T1 sequence with R31W
In short: as §1

[2] = target: T3, SALL4 ZFC4 G921D (HT-SELEX) (Mus musculus, UniProt Q8BX22 870-940, G921D)
T3 sequence: T1 sequence with G52D
In short: as §1

Sequence	binding signal (SALL4 ZFC4 WT (HT-SELEX))	binding signal [1]	binding signal [2]
TACTGA	1.38 ± 0.119 fold-change vs cycle 0	1.53 ± 0.139 fold-change vs cycle 0	1.42 ± 0.164 fold-change vs cycle 0
GACCGA	0.327 ± 0.0131 fold-change vs cycle 0	0.4 ± 0.0327 fold-change vs cycle 0	0.52 ± 0.0745 fold-change vs cycle 0
TCCACA	0.698 ± 0.0439 fold-change vs cycle 0	0.806 ± 0.0256 fold-change vs cycle 0	0.842 ± 0.0543 fold-change vs cycle 0
CTCTCC	0.497 ± 0.0273 fold-change vs cycle 0	0.603 ± 0.0441 fold-change vs cycle 0	0.672 ± 0.0341 fold-change vs cycle 0
AACTTA	2.13 ± 0.126 fold-change vs cycle 0	2.11 ± 0.126 fold-change vs cycle 0	1.89 ± 0.231 fold-change vs cycle 0
AGGACC	0.441 ± 0.038 fold-change vs cycle 0	0.54 ± 0.0359 fold-change vs cycle 0	0.632 ± 0.0389 fold-change vs cycle 0
CGGTCA	0.331 ± 0.0331 fold-change vs cycle 0	0.405 ± 0.0336 fold-change vs cycle 0	0.52 ± 0.0692 fold-change vs cycle 0
AACTGG	0.7531 ± 0.00684 fold-change vs cycle 0	0.889 ± 0.0264 fold-change vs cycle 0	0.904 ± 0.0346 fold-change vs cycle 0
CCGGAA	0.325 ± 0.0139 fold-change vs cycle 0	0.368 ± 0.0111 fold-change vs cycle 0	0.491 ± 0.0897 fold-change vs cycle 0
CAGAAA	1.12 ± 0.0595 fold-change vs cycle 0	1.18 ± 0.0406 fold-change vs cycle 0	1.15 ± 0.0688 fold-change vs cycle 0
ACTAAT	2.16 ± 0.0523 fold-change vs cycle 0	2.13 ± 0.102 fold-change vs cycle 0	1.86 ± 0.174 fold-change vs cycle 0
AAGTTC	1.29 ± 0.0532 fold-change vs cycle 0	1.44 ± 0.0457 fold-change vs cycle 0	1.36 ± 0.0438 fold-change vs cycle 0
CGGTAG	0.351 ± 0.018 fold-change vs cycle 0	0.418 ± 0.01 fold-change vs cycle 0	0.514 ± 0.0341 fold-change vs cycle 0
ATTGTC	1.14 ± 0.0493 fold-change vs cycle 0	1.21 ± 0.0499 fold-change vs cycle 0	1.24 ± 0.0435 fold-change vs cycle 0
AAATTT	2.66 ± 0.248 fold-change vs cycle 0	2.17 ± 0.141 fold-change vs cycle 0	1.93 ± 0.166 fold-change vs cycle 0
TAGAGA	1.42 ± 0.0253 fold-change vs cycle 0	1.54 ± 0.113 fold-change vs cycle 0	1.48 ± 0.0729 fold-change vs cycle 0
GGTGGA	0.462 ± 0.0279 fold-change vs cycle 0	0.536 ± 0.0251 fold-change vs cycle 0	0.619 ± 0.0493 fold-change vs cycle 0
ATCTAC	1.31 ± 0.0255 fold-change vs cycle 0	1.41 ± 0.0427 fold-change vs cycle 0	1.38 ± 0.0966 fold-change vs cycle 0
ATCAAC	1.34 ± 0.0602 fold-change vs cycle 0	1.45 ± 0.0864 fold-change vs cycle 0	1.42 ± 0.0753 fold-change vs cycle 0
GATCTA	1.25 ± 0.0377 fold-change vs cycle 0	1.36 ± 0.0544 fold-change vs cycle 0	1.41 ± 0.0811 fold-change vs cycle 0
AGCAAG	0.735 ± 0.0328 fold-change vs cycle 0	0.837 ± 0.0375 fold-change vs cycle 0	0.888 ± 0.035 fold-change vs cycle 0
AATAAT	4.57 ± 0.438 fold-change vs cycle 0	2.66 ± 0.189 fold-change vs cycle 0	2.27 ± 0.265 fold-change vs cycle 0
TAGAAA	2.03 ± 0.103 fold-change vs cycle 0	1.91 ± 0.061 fold-change vs cycle 0	1.69 ± 0.141 fold-change vs cycle 0

Sequence	binding signal (SALL4 ZFC4 WT (HT-SELEX))	binding signal [1]	binding signal [2]
CACTTA	1.34 ± 0.0677 fold-change vs cycle 0	1.46 ± 0.0563 fold-change vs cycle 0	1.38 ± 0.0979 fold-change vs cycle 0
ATTACG	1.22 ± 0.102 fold-change vs cycle 0	1.27 ± 0.0629 fold-change vs cycle 0	1.23 ± 0.0609 fold-change vs cycle 0
CAAGCA	0.6412 ± 0.00497 fold-change vs cycle 0	0.724 ± 0.0186 fold-change vs cycle 0	0.814 ± 0.0122 fold-change vs cycle 0
AATGAG	1.36 ± 0.0386 fold-change vs cycle 0	1.5 ± 0.047 fold-change vs cycle 0	1.41 ± 0.0472 fold-change vs cycle 0
GAGCTA	0.677 ± 0.0225 fold-change vs cycle 0	0.747 ± 0.0353 fold-change vs cycle 0	0.858 ± 0.0136 fold-change vs cycle 0
AGTAGG	0.864 ± 0.0537 fold-change vs cycle 0	0.972 ± 0.0557 fold-change vs cycle 0	0.989 ± 0.0263 fold-change vs cycle 0
CAAACA	1.04 ± 0.0367 fold-change vs cycle 0	1.17 ± 0.0357 fold-change vs cycle 0	1.18 ± 0.0394 fold-change vs cycle 0
ACCCTG	0.474 ± 0.0232 fold-change vs cycle 0	0.563 ± 0.034 fold-change vs cycle 0	0.648 ± 0.0451 fold-change vs cycle 0
CTTTCC	0.771 ± 0.025 fold-change vs cycle 0	0.935 ± 0.0213 fold-change vs cycle 0	0.967 ± 0.0233 fold-change vs cycle 0
CGGAGA	0.359 ± 0.025 fold-change vs cycle 0	0.45 ± 0.0336 fold-change vs cycle 0	0.543 ± 0.0379 fold-change vs cycle 0
AAAGGT	1.26 ± 0.075 fold-change vs cycle 0	1.41 ± 0.06 fold-change vs cycle 0	1.29 ± 0.0787 fold-change vs cycle 0
AGCCTA	0.614 ± 0.0322 fold-change vs cycle 0	0.728 ± 0.0355 fold-change vs cycle 0	0.832 ± 0.0333 fold-change vs cycle 0
CACAAC	0.647 ± 0.0332 fold-change vs cycle 0	0.72 ± 0.018 fold-change vs cycle 0	0.828 ± 0.0337 fold-change vs cycle 0
CGATTC	0.682 ± 0.0336 fold-change vs cycle 0	0.738 ± 0.0472 fold-change vs cycle 0	0.84 ± 0.0386 fold-change vs cycle 0
GTTAGA	1.3 ± 0.0316 fold-change vs cycle 0	1.47 ± 0.0186 fold-change vs cycle 0	1.41 ± 0.0651 fold-change vs cycle 0
ACTAGA	1.39 ± 0.0596 fold-change vs cycle 0	1.52 ± 0.0902 fold-change vs cycle 0	1.41 ± 0.142 fold-change vs cycle 0
ATTCCA	1.45 ± 0.0836 fold-change vs cycle 0	1.44 ± 0.0779 fold-change vs cycle 0	1.38 ± 0.106 fold-change vs cycle 0
ATTGTA	2.07 ± 0.0871 fold-change vs cycle 0	2.03 ± 0.111 fold-change vs cycle 0	1.79 ± 0.162 fold-change vs cycle 0
AATGAT	2.25 ± 0.203 fold-change vs cycle 0	2.15 ± 0.135 fold-change vs cycle 0	1.94 ± 0.238 fold-change vs cycle 0
GGACAC	0.362 ± 0.012 fold-change vs cycle 0	0.454 ± 0.013 fold-change vs cycle 0	0.559 ± 0.0612 fold-change vs cycle 0
ACCGAT	0.687 ± 0.0287 fold-change vs cycle 0	0.745 ± 0.0142 fold-change vs cycle 0	0.862 ± 0.0275 fold-change vs cycle 0
AAGTGC	0.551 ± 0.0359 fold-change vs cycle 0	0.63 ± 0.00993 fold-change vs cycle 0	0.76 ± 0.0221 fold-change vs cycle 0
